Data taken from PubChem BioAssay AID1159580 (chemical genetic matrix, 2015).
About 2,000 (36%) of roughly 5,500 compounds were called active. Roughly 18% stayed inconclusive and do not appear here. Rule as the data show it: active = normalized growth mostly below about 0.91 (no sharp cut-off); inconclusive = no clear call, values can overlap the other calls; inactive = mostly above about 0.92. This is one part of the list.

Assay: chemical genetic growth profiling, strain panel (AID 1159580);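 also: tested at 20 µM; growth read once vehicle control cultures reached saturation at 30 °C; 1 = growth at the plate median or of vehicle wells; lower values mean less growth of the strain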
Details: growth OD

Measured: normalized growth

COc1cc(-c2coc3cc(OC)c(OC)c(OC)c3c2=O)cc(OC)c1OC
inactive: S. cerevisiae deletion strains, locus YJR066W, strain TOR1, stronger effect = lower value 0.99 | S. cerevisiae deletion strains, locus YJR075W, strain HOC1, stronger effect = lower value 0.975 | S. cerevisiae deletion strains, locus YKL009W, strain mrt4, stronger effect = lower value 0.98 | S. cerevisiae deletion strains, locus YKL068W, stronger effect = lower value 0.988 | S. cerevisiae deletion strains, locus YKL085W, strain MDH1 (second series), stronger effect = lower value 0.973 | S. cerevisiae deletion strains, locus YKL085W, strain MDH1, stronger effect = lower value 0.973 | S. cerevisiae deletion strains, locus YKL160W, strain elf1, stronger effect = lower value 0.994 | S. cerevisiae deletion strains, locus YKR001C, strain vps1, stronger effect = lower value 1.02 | S. cerevisiae deletion strains, locus YKR026C, strain gcn3, stronger effect = lower value 0.997 | S. cerevisiae deletion strains, locus YKR091W, strain srl3, stronger effect = lower value 1 | S. cerevisiae deletion strains, locus YLL001W, strain dnm1, stronger effect = lower value 0.96 | S. cerevisiae deletion strains, locus YLL026W, stronger effect = lower value 0.996 | S. cerevisiae deletion strains, locus YLL041C, strain sdh2, stronger effect = lower value 0.996 | S. cerevisiae deletion strains, locus YLR027C, strain aat2, stronger effect = lower value 1.01 | S. cerevisiae deletion strains, locus YLR039C, strain RIC1, stronger effect = lower value 1 | S. cerevisiae deletion strains, locus YLR058C, strain SHM2, stronger effect = lower value 0.99 | S. cerevisiae deletion strains, locus YLR102C, strain apc9, stronger effect = lower value 1 | S. cerevisiae deletion strains, locus YLR113W, strain HOG1, stronger effect = lower value 0.98 | S. cerevisiae deletion strains, locus YLR221C, strain rsa3, stronger effect = lower value 0.997 | S. cerevisiae deletion strains, locus YLR258W, strain gsy2, stronger effect = lower value 0.989 | S. cerevisiae deletion strains, locus YLR262C, strain YPT6 (second series), stronger effect = lower value 0.972 | S. cerevisiae deletion strains, locus YLR262C, strain YPT6, stronger effect = lower value 1.01 | S. cerevisiae deletion strains, locus YLR268W, strain sec22, stronger effect = lower value 1.03 | S. cerevisiae deletion strains, locus YLR320W, strain mms22, stronger effect = lower value 1.01 | S. cerevisiae deletion strains, locus YLR330W, strain CHS5, stronger effect = lower value 0.998 | S. cerevisiae deletion strains, locus YLR342W, strain FKS1 (second series), stronger effect = lower value 1.08 | S. cerevisiae deletion strains, locus YLR342W, strain FKS1, stronger effect = lower value 1.01 | S. cerevisiae deletion strains, locus YLR357W, strain rsc2, stronger effect = lower value 0.953 | S. cerevisiae deletion strains, locus YLR370C, strain arc18, stronger effect = lower value 0.997 | S. cerevisiae deletion strains, locus YLR371W, strain rom2, stronger effect = lower value 1.01 | S. cerevisiae deletion strains, locus YLR384C, strain iki3, stronger effect = lower value 0.982 | S. cerevisiae deletion strains, locus YLR418C, strain cdc73, stronger effect = lower value 0.984 | S. cerevisiae deletion strains, locus YML016C, strain PPZ1, stronger effect = lower value 1 | S. cerevisiae deletion strains, locus YML032C, strain rad52, stronger effect = lower value 1.01 | S. cerevisiae deletion strains, locus YML120C, strain ndi1, stronger effect = lower value 0.997 | S. cerevisiae deletion strains, locus YML124C, strain tub3, stronger effect = lower value 0.989 | S. cerevisiae deletion strains, locus YMR058W, strain fet3, stronger effect = lower value 1.01 | S. cerevisiae deletion strains, locus YMR078C, strain ctf18, stronger effect = lower value 1.01 | S. cerevisiae deletion strains, locus YMR125W, strain sto1, stronger effect = lower value 0.992 | S. cerevisiae deletion strains, locus YMR129W, stronger effect = lower value 0.989 | S. cerevisiae deletion strains, locus YMR205C, strain PFK2, stronger effect = lower value 1.01 | S. cerevisiae deletion strains, locus YMR223W, strain ubp8, stronger effect = lower value 0.998 | S. cerevisiae deletion strains, locus YMR231W, strain pep5, stronger effect = lower value 0.987 | S. cerevisiae deletion strains, locus YMR307W, strain GAS1, stronger effect = lower value 1.13 | S. cerevisiae deletion strains, locus YNL067W, strain RPL9B, stronger effect = lower value 0.973 | S. cerevisiae deletion strains, locus YNL071W, strain lat1, stronger effect = lower value 1 | S. cerevisiae deletion strains, locus YNL183C, strain NPR1, stronger effect = lower value 0.984 | S. cerevisiae deletion strains, locus YNL209W, strain ssb2, stronger effect = lower value 1 | S. cerevisiae deletion strains, locus YNL233W, strain BNI4, stronger effect = lower value 0.982 | S. cerevisiae deletion strains, locus YNL248C, strain rpa49, stronger effect = lower value 0.983 | S. cerevisiae deletion strains, locus YNL250W, strain rad50, stronger effect = lower value 0.944 | S. cerevisiae deletion strains, locus YNL271C, strain bni1, stronger effect = lower value 0.995 | S. cerevisiae deletion strains, locus YNL298W, strain CLA4, stronger effect = lower value 0.996 | S. cerevisiae deletion strains, locus YNL307C, strain MCK1, stronger effect = lower value 1 | S. cerevisiae deletion strains, locus YNL322C, strain KRE1 (second series), stronger effect = lower value 0.998 | S. cerevisiae deletion strains, locus YNR049C, strain mso1, stronger effect = lower value 1 | S. cerevisiae deletion strains, locus YNR052C, strain pop2, stronger effect = lower value 0.977 | S. cerevisiae deletion strains, locus YOL012C, strain htz1 1.11 | S. cerevisiae deletion strains, locus YOL147C, strain pex11, stronger effect = lower value 0.998 | S. cerevisiae deletion strains, locus YOR001W, strain rrp6, stronger effect = lower value 0.997 | S. cerevisiae deletion strains, locus YOR061W, strain CKA2, stronger effect = lower value 1.01 | S. cerevisiae deletion strains, locus YOR069W, strain VPS5, stronger effect = lower value 0.989 | S. cerevisiae deletion strains, locus YOR070C, strain gyp1, stronger effect = lower value 0.991 | S. cerevisiae deletion strains, locus YOR080W, strain dia2, stronger effect = lower value 0.995 | S. cerevisiae deletion strains, locus YOR083W, strain WHI5, stronger effect = lower value 0.996 | S. cerevisiae deletion strains, locus YOR106W, strain vam3, stronger effect = lower value 0.988 | S. cerevisiae deletion strains, locus YOR136W, strain idh2, stronger effect = lower value 0.993 | S. cerevisiae deletion strains, locus YOR144C, strain elg1, stronger effect = lower value 0.997 | S. cerevisiae deletion strains, locus YOR184W, strain ser1, stronger effect = lower value 1.08 | S. cerevisiae deletion strains, locus YOR231W, strain MKK1, stronger effect = lower value 1.04 | S. cerevisiae deletion strains, locus YOR265W, strain rbl2, stronger effect = lower value 1.01 | S. cerevisiae deletion strains, locus YOR270C, strain vph1, stronger effect = lower value 1.01 | S. cerevisiae deletion strains, locus YOR290C, strain snf2, stronger effect = lower value 1.01 | S. cerevisiae deletion strains, locus YOR316C, strain cot1, stronger effect = lower value 0.99 | S. cerevisiae deletion strains, locus YPL051W, strain arl3, stronger effect = lower value 0.994 | S. cerevisiae deletion strains, locus YPL055C, strain LGE1, stronger effect = lower value 1.03 | S. cerevisiae deletion strains, locus YPL078C, strain atp4, stronger effect = lower value 0.998 | S. cerevisiae deletion strains, locus YPL106C, strain sse1, stronger effect = lower value 0.984 | S. cerevisiae deletion strains, locus YPL240C, strain hsp82, stronger effect = lower value 1 | S. cerevisiae deletion strains, locus YPL256C, strain CLN2, stronger effect = lower value 1.03 | S. cerevisiae deletion strains, locus YPR119W, strain clb2, stronger effect = lower value 0.975 | S. cerevisiae deletion strains, locus YPR141C, strain kar3, stronger effect = lower value 0.972 | S. cerevisiae deletion strains, locus YPR163C, strain tif3, stronger effect = lower value 1 | S. cerevisiae deletion strains, locus YPR167C, strain met16, stronger effect = lower value 0.995 | S. cerevisiae deletion strains, strain wtn01, stronger effect = lower value 1.03 | S. cerevisiae strains, strain wild type, stronger effect = lower value 1.02
